Data taken from the supplement of paper PMC11417369.
± gives the standard deviation of the averaged measurements. Over roughly 25,000 sequences, “ln(normalized median fluorescence intensity)” has its median near 8.9; the highest 2% begin near 10. The full list was thinned out, with the highest values kept by preference.

The sequences below were run on PfAP2-LT AP2 domain (GST-tagged) (assay: gcPBM binding intensity (ln(normalized median fluorescence intensity)); higher = stronger DNA binding).
Procedure, shortened: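 GST-tagged P. falciparum DNA-binding domains, expressed in E. coli (about 25 μg on average), were applied for 1 h to an Agilent 4 × 180k array of primer-extended double-stranded 36-bp intergenic genomic probes plus negative controls. The binding buffer was 1× PBS with 1% milk, 0.2 mg/ml BSA, 0.5% salmon testes DNA and 0.03% Triton X-100. Bound protein was detected with Alexa488 anti-GST antibody and scanned at 488 nm. Binding intensity is the highest Masliner-normalised natural-log median intensity across replicate spots of either probe orientation.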

Sequence | gcPBM binding intensity (ln)
TACACCCATAGACACACACACACGCATAAAAAAAAA [CACACA_site8428] | 9.95 ± 0.55
ATAGTATACGGACACACACACACACCGATATATATA [CACACA_site5032] | 10.3 ± 0.38
CATACATACAAACACACACACACACCCATATATATA [CACACA_site2918] | 10.1 ± 0.31
TTATTATTATGATTATTATGATGATTATACAACTGT [TGCATGCA_negctrl_site241] | 8.85 ± 0.35
TATACTTTATATATTTTGTATATATATTTTTTTTAT [TGCATGCA_negctrl_site530] | 8.8 ± 0.48
TAATTTTTTAGACACACACACATATAAATATAAATA [CACACA_site6195] | 9.37 ± 0.34
AAAAAAAAAAAAAACACACACATATCTATAATATAT [CACACA_site7481] | 9.35 ± 0.44
AGACATATAATATATACACACATATATATATATATA [CACACA_site1066] | 9.93 ± 0.085
TATTTTTTTTGATATTGTACTTTTTTATTATTTTTT [XGTACX_site566] | 8.76 ± 0.51
TACACGCTAAAATACACACACACACCCACATATATA [CACACA_site4153] | 10.2 ± 0.11
AAAAATAAATTTAGTTGTACTTTATTATTTTAAATA [XGTACX_site3067] | 8.28 ± 0.37
ATTTGTTATATATTCTTTTATGTTAATAATTCGAAT [CACACA_negctrl_site378] | 8.7 ± 0.45
AAAAAAATTAAACACACACACACATATATATATATA [CACACA_site4718] | 10.1 ± 0.27
TATATATATATATATGTGCACATTTATTGCCTTTGC | 10.11 ± 0.071
TTTCTTTTTTTTTTTTTTTCTGGCTTTTTCTCTTTT [TGCATGCA_negctrl_site599] | 8.69 ± 0.49
TACACCCACCAACACACACACACACCCAAAAAAAAA [CACACA_site498] | 10.1 ± 0.14
TGTGTCAAGTTTAATAAACGCATATAATATATATGA [CACACA_negctrl_site607] | 8.59 ± 0.41
CAATAATATATATATTGTACATTTTTTTTTATTATT [XGTACX_site3149] | 8.7 ± 0.38
TTTAAAACCTTACATACACACAAATATGTAAATATA [CACACA_site6464] | 8.75 ± 0.42
ACATGAAGATATTTTTGTCCGTACAAATTCATATGA [XGTACX_site1837] | 8.66 ± 0.23
AAAAAAAAAAAAAAATGTACATATATAATATTTATA [XGTACX_site5117] | 8.54 ± 0.57
AATTAAATGATTTATACATGCATATAAATATAAATA [TGCATGCA_site579] | 8.71 ± 0.43
AATGTACCCACACCCACACACAAACAAATATATATA [CACACA_site2751] | 9.74 ± 0.29
AAAAGATAAAATTATGCACACATACGAATAATTTTA [CACACA_site8497] | 8.92 ± 0.48
TAAACATACATATACACACACACACCCACACCCACA [CACACA_site492] | 10.3 ± 0.18
GGTACATACAGACACACACACAAAAAAAAAAAAATA [CACACA_site6844] | 9.81 ± 0.64

Sequence | gcPBM binding intensity (ln)
AAAGTATTCTTTACACGTACATATATATAAATATAA [XGTACX_site7557] | 8.59 ± 0.33
CGATTTTTTAAGTTTGTGCACTTAAAAACTATAACA | 8.53 ± 0.47
AAAAATAAAAATTGCACACTAAAAAATTACGCACGA [CACACA_site3418] | 8.94 ± 0.35
AATAGAACAAATAAAACACACACATATATATATATA [CACACA_site8893] | 9.76 ± 0.37
CATTAAACCGTGGGAGCACACACACCCACCCACCCA [CACACA_site8000] | 9.57 ± 0.2
ATTTGGCATAGACACACACACACACGCACGCACATA [CACACA_site6424] | 10.3 ± 0.28
TACCCACTAAAATACACACACACACCCACATATATA [CACACA_site6141] | 10 ± 0.42
CACATACACATACACATACACACGCATAGAAACATA [CACACA_site2136] | 9.71 ± 0.28
AACATTATAAGACACACACACACATATATAAATATA [CACACA_site6622] | 10.2 ± 0.38
TAGTATAATATGAACACACACACACCGACAAAAAAA [CACACA_site5151] | 9.96 ± 0.2
TAAAAGTTTTTATACATACACACCTATAAATTAAGT [CACACA_site2446] | 8.72 ± 0.36
CACAAAAATAAACACACACACATATATATATATATA [CACACA_site4704] | 10.21 ± 0.057
TTAAATAGCTGTAATTGTACAAATAAATACATAAAT [XGTACX_site3097] | 8.82 ± 0.38
CACAAGAAAGTTCACACACACACATATATATATATA [CACACA_site6009] | 9.93 ± 0.62
AAAATCACAAAACACACACACACAAAAAAAAAAAAA [CACACA_site1443] | 9.49 ± 0.53
TATATATAGAAACACACACACAAAAAAAAAAAAAAA [CACACA_site1506] | 9.15 ± 0.46
ATAAATTAACATTAAAGTACATTTTAATAAATATTA [XGTACX_site3647] | 8.31 ± 0.52
TGCATTATATTAAATTTTTTATTTGTTGATGTTATA [GTGCAC_negctrl_site371] | 8.57 ± 0.47
ATATATATATGAATCACACACAAAAAATATAGAGAT [CACACA_site3913] | 9.51 ± 0.41
ATAAAGCACACCGACACACACATATATATATATATA [CACACA_site1047] | 10.54 ± 0.099
TTAATATTATGTTAAAGTACTTTATATATATATAAT [XGTACX_site2646] | 8.57 ± 0.3
GAAATATTGAAACACACACACAAACATATATATATA [CACACA_site1911] | 10.1 ± 0.26
GCGTTGTTTTTAAAAAGTACATTTTTATATAAGTTA [XGTACX_site8780] | 8.54 ± 0.46
TTTATAAACAAATGAACACACAAACATATATATATA [CACACA_site5713] | 9.33 ± 0.24
CATAATAGTTATAAAATACACACCAGGCATGATAAA [CACACA_site329] | 9 ± 0.4
TAGATACATACACGCACACACATATATATATATATA [CACACA_site12] | 10.11 ± 0.035

Sequence | gcPBM binding intensity (ln)
AAAAAAAACAGACACACACACAAATATATAAAAATA [CACACA_site1172] | 9.94 ± 0.35
ATATATTATATGTACACACACATATAAGGGATTATA [CACACA_site5] | 9.28 ± 0.4
CATACACAAGAAAATTCACACACACCCATATATATA [CACACA_site9288] | 9.87 ± 0.23
AAAAAAAAAAGACACACACACATATTTATTTATATA [CACACA_site6484] | 9.67 ± 0.4
ATACAAAAGGGGAATACACACACATATATATATATA [CACACA_site8694] | 10.12 ± 0.021
CATAAAAATGAACATACACACATATATATATATATA [CACACA_site2498] | 9.8 ± 0.17
ACATCAAGCAGACACACACACACACCCACCCACCGA [CACACA_site371] | 10.4 ± 0.11
AAATTATAATATAATACACACATAAAAAAAAAAAAA [CACACA_site7] | 8.93 ± 0.47
TTATTATTCCCTCATTTTGTTACCATTATTTCAATT [CACACA_negctrl_site1023] | 8.88 ± 0.54
AATAAATTGAAACACACACACACATATATATATATA [CACACA_site848] | 10.17 ± 0.042
TATAATGGTTCTGGTGTGCACCATGACAGAATCAAG | 8.82 ± 0.38
TACATTTTATGCATTTGTACACAAATAAATAAATAA [XGTACX_site2652] | 8.49 ± 0.42
ATAAATAAAACAACAGTGCAATAAAATTAGTTGAGG | 9.07 ± 0.54
TACATATAAAAGTACACACACACACCCATATATATA [CACACA_site941] | 10.1 ± 0.3
TAATTATGCAGACACACACACACACCCAACTAAAAA [CACACA_site2569] | 9.96 ± 0.23
TGCATATACTCAAGCACACATATATATATATATATA [CACACA_site4733] | 9.76 ± 0.13
TTTATTTATTATTGTTGTACACTTTTTATAAAAAAA [XGTACX_site5114] | 8.57 ± 0.53
AAATAAAACAAACACACACACACATACACAAAAAAA [CACACA_site3849] | 10.12 ± 0.035
AAGGATATAACATACACACACACACGGATATAAATA [CACACA_site7867] | 10.2 ± 0.37
ATATATATATAAATATAAATATATATATATATATAT [CACACA_negctrl_site1685] | 9.02 ± 0.23
TATAATGATGATGATAGTACGTATGAGTAAGAAAAA [XGTACX_site31] | 8.99 ± 0.54
AATAAAAAGGAACACACACACACACCGATATATATA [CACACA_site5895] | 10.08 ± 0.085
AAAAAACAAAAACACACGCACACAAAAAAAAAAAAA [CACACA_site802] | 9.4 ± 0.33
CACATACAGATATATACACACAAATATAAATACACA [CACACA_site6512] | 9.52 ± 0.4
GAATATTAAACAAACACACACACATATATATATATA [CACACA_site3382] | 10.1 ± 0.2
TATATACACGCACATACACACAAATAAAAAAACACC [CACACA_site7578] | 9.67 ± 0.31

Sequence | gcPBM binding intensity (ln)
CATCACCTTTTTAAATGTACGCATAATACCAAAAAA [XGTACX_site1587] | 8.6 ± 0.48
AGTAAAAGAAAGCACACACACATGTATTTATGTATG [CACACA_site5998] | 9.71 ± 0.42
ACCATATAAATAAACACACACACACCCATATATATA [CACACA_site2321] | 10 ± 0.36
GTAAGAAACAGACACACACACATATAAATATAAATA [CACACA_site6515] | 9.86 ± 0.49
AAAAATAAAAAAAACACACATACCTTATTTTTGTTC [CACACA_site2634] | 8.98 ± 0.42
GATAATTACGGACACACACACACACGCACAACTAAA [CACACA_site7254] | 10.215 ± 0.0071
AATATATCAAAAATTGGATAGTTTCTTATAAAAAAT [CACACA_negctrl_site39] | 8.43 ± 0.46
ATAATTATATAAATATATATAATATATATATGAAAA [XGTACX_negctrl_site357] | 8.58 ± 0.58
ATACACTTTTATATATCAATACATTATGTATTAAGT [CACACA_negctrl_site421] | 8.86 ± 0.35
CAAACCCACGGACACACACACACAAAAATGATTAAA [CACACA_site5365] | 9.71 ± 0.38
AATAAAGCAATAAATACACACATATATATATATATA [CACACA_site2934] | 9.955 ± 0.0071
TTTTTGTAATATTATGATGTCATATATATATATATA [XGTACX_negctrl_site618] | 9.035 ± 0.078
AAAATTCATATATACACACACGCACATATATATATA [CACACA_site90] | 9.71 ± 0.21
GTTAATATTTTTGGGGGTACTTAAAAAAAAAAAAAA [XGTACX_site1477] | 8.525 ± 0.021
TTTTGTTATTAGAGGGTGCTTATAATGAACTCCTAC | 8.65 ± 0.49
ATATATTACAATATATGTACTTAATTTGCTTAAATA [XGTACX_site7912] | 8.6 ± 0.52
ACAGAAAAAAAACACACACACATAATATACATACAT [CACACA_site1932] | 9.82 ± 0.19
AAAAAGAAAAAAAACACACACAAATATAAATAAATA [CACACA_site1183] | 9.24 ± 0.49
TATTTATTTATAAACACACAAATATTTTTATTTATA [CACACA_site6889] | 8.49 ± 0.32
TATATATATAGACACACACACATATAAATAAATAAA [CACACA_site444] | 9.56 ± 0.34
TCTTTTTAACAAAAAAAAAAAAAAAAAAAAAAATTA [CACACA_negctrl_site1637] | 7.96 ± 0.43
TAAATTATAATAAATACACACAAATTATAATTCTAT [CACACA_site3942] | 8.79 ± 0.37
AAAAAAAAAAAAAAAACATGCAGTTAGTGGTTTTTT [TGCATGCA_site243] | 8.82 ± 0.4
